{"source": "PubChem BioAssay (NCATS)", "note": "Values without a mark were called inactive. How the calls were made is not given here. Potency means the concentration at half of the fitted maximal effect."}
{"system": "HIV-1 nucleocapsid protein NCp7 (binding to TG oligonucleotide)", "test": "HIV Nucleocapsid (AID 346);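 further: potency is for inhibitors that block NC binding and lower polarization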", "conditions": "HIV-1 NC / fluorescein-TGTGTGTG probe, fluorescence polarization", "in_short": "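Fluorescence polarization readout: labelled TG4xF oligo (10 nM) with 100 nM nucleocapsid protein, high-salt (250mM NaCl) Hepes pH 7.5 buffer containing zinc and fresh reducing agents. Compounds added by pin tool; incubation 1 hr, room temperature.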", "units": {"Potency": "µM"}}
{"smiles": "COc1cccc(-c2ccc3ncnc(NCc4cccs4)c3c2)c1", "Potency": "> 20"}
{"smiles": "O=C(c1cccc(F)c1)N1CCC2(CC1)CCN(c1ccccn1)CC2", "Potency": "> 20"}
{"smiles": "Cn1c(=O)c(-c2cc(F)cc(F)c2)nc2cnc(Nc3ccccc3)nc21", "Potency": "> 20"}
{"smiles": "COc1ccccc1CNc1ncnc2ccc(-c3ccccc3C#N)cc12", "Potency": "> 20"}
{"smiles": "O=c1c(-c2cc(F)cc(F)c2)nc2cnc(N3CCNCC3)nc2n1-c1ccccc1", "Potency": "> 20"}
{"smiles": "Cc1nc2cnc(N(C)C)nc2n(Cc2ccc(F)cc2)c1=O", "Potency": "> 20"}
{"smiles": "COCC(=O)N1CCC[C@@]2(CCN(C(c3ccccc3)c3ccccc3)C2)C1", "Potency": "> 20"}
{"smiles": "COc1ccccc1CCn1c(=O)c(CCc2ccccc2)nc2cncnc21", "Potency": "> 20"}
{"smiles": "c1csc(CNc2ccnc(-c3ccc4c(c3)OCO4)n2)c1", "Potency": "> 20"}
{"smiles": "COCC(=O)N1CCC2(CC1)CCN(c1ccc(-c3ccccc3)cc1)CC2", "Potency": "> 20"}
{"smiles": "CN1CCN(c2ncc3nc(-c4cccc(C#N)c4)c(=O)n(CCC#N)c3n2)CC1", "Potency": "> 20"}
{"smiles": "O=C(Oc1ccccc1)N1CCC2(CCCN(c3ccccc3)C2)CC1", "Potency": "> 20"}
{"smiles": "CC(C)CN1CCCC2(CCN(C(=O)c3ccco3)CC2)C1", "Potency": "> 20"}
{"smiles": "COc1cccc(Cn2c(=O)c(-c3ccc(F)c(F)c3)nc3cncnc32)c1", "Potency": "> 20"}
{"smiles": "COc1ccccc1CNc1cc(-c2cccnc2)ncn1", "Potency": "> 20"}
{"smiles": "CC(=O)N1CCC2(CC1)CN(Cc1ccc(C#N)cc1)C2", "Potency": "> 20"}
{"smiles": "Cc1nc2cnc(N3CCN(C)CC3)nc2n(-c2ccccc2)c1=O", "Potency": "> 20"}
{"smiles": "Cn1cccc1C(=O)N1CCC2(CCCN(c3cccc(-c4ccccc4)c3)C2)CC1", "Potency": "> 20"}
{"smiles": "N#Cc1cccc(NC(=O)N2CCCC3(CCN(C(=O)c4ccco4)CC3)C2)c1", "Potency": "> 4"}
{"smiles": "COc1cccc(-c2ccc3ncnc(N(C)C)c3c2)c1", "Potency": "> 20"}
{"smiles": "CN(C)c1ncc2ncc(=O)n(CCC#N)c2n1", "Potency": "> 20"}
{"smiles": "O=c1c(-c2ccccc2)nc2cnc(N3CCOCC3)nc2n1C[C@H]1CCCO1", "Potency": "> 20"}
{"smiles": "COc1ccc(-c2nc3cnc(N4CCN(C)CC4)nc3n(-c3ccc(OC)cc3)c2=O)cc1", "Potency": "> 20"}
{"smiles": "COCC(=O)N1CCC2(CCCN(Cc3cc(C(F)(F)F)cc(C(F)(F)F)c3)C2)CC1", "Potency": "> 20"}
{"smiles": "CN1CCN(c2ncc3nc(-c4ccc(Cl)cc4)c(=O)n(CCC#N)c3n2)CC1", "Potency": "> 20"}
{"smiles": "CS(=O)(=O)Nc1cccc(-c2cc(Nc3ccccc3)ncn2)c1", "Potency": "> 20"}
{"smiles": "CS(=O)(=O)Nc1cccc(-c2cncnc2NCc2ccccc2)c1", "Potency": "> 20"}
{"smiles": "CCNc1ncc2nc(CCc3ccccc3)c(=O)n(-c3ccccc3)c2n1", "Potency": "> 4"}
{"smiles": "Cc1cccc(CNc2ncnc3ccc(-c4cccc(C#N)c4)cc23)c1", "Potency": "> 20"}
{"smiles": "N#Cc1ccc(CN2CCC3(CC2)CCN(C(=O)c2cnccn2)CC3)cc1", "Potency": "> 20"}
{"smiles": "COc1cccc(Nc2ncc3ncc(=O)n(C4CC4)c3n2)c1", "Potency": "> 4"}
{"smiles": "COc1cccc(Nc2ncc3ncc(=O)n(C)c3n2)c1", "Potency": "> 20"}
{"smiles": "COc1ccc(-n2c(=O)c(-c3cccs3)nc3cnc(Oc4ccccc4)nc32)cc1", "Potency": "> 4"}
{"smiles": "CC(=O)N1CCC[C@@]2(CCN(c3ccncc3)C2)C1", "Potency": "> 20"}
{"smiles": "COCCn1c(=O)c(-c2cccc(C#N)c2)nc2cnc(N3CCN(C)CC3)nc21", "Potency": "> 20"}
{"smiles": "CN1CCN(c2ncnc3ccc(-c4ccccc4C(F)(F)F)cc23)CC1", "Potency": "> 20"}
{"smiles": "COc1ccc2[nH]cc(CCNc3ccnc(-c4cccc(C#N)c4)n3)c2c1", "Potency": "> 20"}
{"smiles": "CN(C)c1ncc2nc(-c3cccs3)c(=O)n(C)c2n1", "Potency": "> 4"}
{"smiles": "O=C(c1csnn1)N1CCC[C@@]2(CCN(c3ncccn3)C2)C1", "Potency": "> 20"}
{"smiles": "O=C(c1ccco1)N1CCC2(CCN(Cc3ccncc3)CC2)CC1", "Potency": "> 20"}
